Experimental data taken from the supplement of paper PMC10849652.
About 8,800 targets were measured; listed, in parts, are those with a hit and a random draw of the rest. About 0.5% of all pairs of compound and target were hits.

What was measured:
Assay in all cases: log2 fold change, soluble protein after heating vs DMSO (PISA); higher = thermal stabilisation; K562 lysate, 10 uM; active = over 0.2 and 3.5 SD of the protein, either way, in both replicates (recomputed)
erlotinib = compound: C#Cc1cccc(Nc2ncnc3cc(OCCOC)c(OCCOC)cc23)c1 [erlotinib]
Outline: (§1)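 K562 pellets were dounce-homogenised in PBS pH 7.4 containing 1 mM MgCl2, and the crude extract, at 1 mg/mL protein, was exposed to 10 μM compound for 30 min. Aliquots were heated for 3 min across 48°C-58°C, pooled, brought to 0.5% NP-40 at 4°C and spun at 21,000xg for 90 min, with the supernatant taken as soluble protein. TMTpro 16plex LC-MS/MS with equalised channel sums quantified that protein. Values are log-two fold changes in thermal stability relative to solvent controls, taken from duplicates.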

[1] = compound: C/C(=N\NC(=O)C1=CC(=CC=C1)S(=O)(=O)N2CCOCC2)/C3=C(C=CC(=C3)Cl)O
Outline: as §1

[2] = compound: C1=CC(=CC=C1C2=NC3=C(N2)C=C(C=C3)C(=O)N)OC4=CC=C(C=C4)Cl
Outline: as §1

[3] = compound: C1=CC2=C(C=CC(=C2)/C=C\3/C(=O)NC(=NCC4=CC=CS4)S3)N=C1
Outline: as §1

[4] = compound: C1=CC2=NC=CN=C2C=C1/C=C/3\C(=O)NC(=O)S3
Outline: as §1

[5] = compound: C1=CC=C(C=C1)C2=NC(=C(N2)C3=CC=NC=C3)C4=CC(=C(C=C4)Cl)O
Outline: as §1

[6] = compound: C1=CC=C2C(=C1)C3=NNC4=CC=CC(=C43)C2=O
Outline: as §1

[7] = compound: C1CCN(C1)C(=O)NC2=CC=CC(=C2)NC3=NC=C(C(=N3)NCCC4=CN=CN4)Br
Outline: as §1

[8] = compound: C1CN(CCC1(CC2=CC=C(C=C2)Cl)N)C3=NC=NC4=C3C=CN4
Outline: as §1

IRAK-1-4 Inhibitor I = compound: C1COCCN1CCN2C3=CC=CC=C3N=C2NC(=O)C4=CC(=CC=C4)[N+](=O)[O-] [IRAK-1-4 Inhibitor I]
Outline: as §1

ibrutinib = compound: C=CC(=O)N1CCC[C@@H](n2nc(-c3ccc(Oc4ccccc4)cc3)c3c(N)ncnc32)C1 [ibrutinib]
Outline: as §1

[9] = compound: CC(=O)c1cnc2ccc(-c3cc(Cl)c(O)c(Cl)c3)nc2c1N[C@H]1CC[C@H](CN(C)C)CC1
Outline: as §1

ralimetinib = compound: CC(C)(C)Cn1c(N)nc2ccc(-c3[nH]c(C(C)(C)C)nc3-c3ccc(F)cc3)nc21 [ralimetinib]
Outline: as §1

[10] = compound: CC(C)(O)CC(=O)NCCn1ccc2ncnc(Nc3ccc(Oc4cccc(C(F)(F)F)c4)c(Cl)c3)c21
Outline: as §1

[11] = compound: CC(C)C1=C2N=C(C=C(N2N=C1)NCC3=CC=CC=C3)NCCCCCCN
Outline: as §1

[12] = compound: CC1=C(C(CC(=O)N1)C2=CC=C(C=C2)C(F)(F)F)C(=O)NC3=C(C=C4C(=C3)C=NN4)F
Outline: as §1

[13] = compound: CC1=C(C2=C(C=C1)C(=O)C3=CC=CC=C3N2CCCN)C
Outline: as §1

[14] = compound: CC1=C(C=C(C=C1)NC(=O)C2=CC(=CC=C2)C(C)(C)C#N)NC3=CC4=C(C=C3)N=CN(C4=O)C
Outline: as §1

[15] = compound: CC1=C(C=C(C=C1)NC(=O)C2=CC(=CC=C2)N(C)C)NC(=O)C3=CC=C(C=C3)O
Outline: as §1

[16] = compound: CC1=CC=C(C=C1)SC2=C3C=C(SC3=CN=C2)C(=O)N
Outline: as §1

Measured: log2 fold change

VAMP2 (UniProt P63027)
UniProt P63027, sequence (P63027 whole entry, looked up): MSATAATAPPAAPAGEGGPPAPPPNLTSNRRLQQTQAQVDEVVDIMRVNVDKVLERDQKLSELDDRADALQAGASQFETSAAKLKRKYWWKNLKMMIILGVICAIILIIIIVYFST
inactive: erlotinib -0.083 | [1] 0.055 | [2] -0.024 | [3] -0.063 | [4] 0.063 | [5] -0.082 | [6] -0.037 | [7] 0.081 | [8] -0.009 | IRAK-1-4 Inhibitor I -0.033 | ibrutinib -0.039 | [9] -0.027 | ralimetinib 0.002 | [10] -0.006 | [11] -0.036 | [12] -0.069 | [13] -0.01 | [14] -0.048 | [15] 0.047 | [16] 0.035

WDR7 (UniProt Q9Y4E6)
inactive: erlotinib 0.05 | [1] -0.076 | [2] -0.016 | [3] -0.059 | [4] -0.001 | [5] -0.005 | [6] -0.038 | [7] 0.018 | [8] 0.042 | IRAK-1-4 Inhibitor I 0.01 | ibrutinib 0.067 | [9] 0.04 | ralimetinib 0.063 | [10] -0.075 | [11] -0.03 | [12] -0.005 | [13] -0.013 | [14] 0.037 | [15] -0.06 | [16] -0.013

USP48 (UniProt Q86UV5)
UniProt Q86UV5, sequence (Q86UV5 whole entry, looked up): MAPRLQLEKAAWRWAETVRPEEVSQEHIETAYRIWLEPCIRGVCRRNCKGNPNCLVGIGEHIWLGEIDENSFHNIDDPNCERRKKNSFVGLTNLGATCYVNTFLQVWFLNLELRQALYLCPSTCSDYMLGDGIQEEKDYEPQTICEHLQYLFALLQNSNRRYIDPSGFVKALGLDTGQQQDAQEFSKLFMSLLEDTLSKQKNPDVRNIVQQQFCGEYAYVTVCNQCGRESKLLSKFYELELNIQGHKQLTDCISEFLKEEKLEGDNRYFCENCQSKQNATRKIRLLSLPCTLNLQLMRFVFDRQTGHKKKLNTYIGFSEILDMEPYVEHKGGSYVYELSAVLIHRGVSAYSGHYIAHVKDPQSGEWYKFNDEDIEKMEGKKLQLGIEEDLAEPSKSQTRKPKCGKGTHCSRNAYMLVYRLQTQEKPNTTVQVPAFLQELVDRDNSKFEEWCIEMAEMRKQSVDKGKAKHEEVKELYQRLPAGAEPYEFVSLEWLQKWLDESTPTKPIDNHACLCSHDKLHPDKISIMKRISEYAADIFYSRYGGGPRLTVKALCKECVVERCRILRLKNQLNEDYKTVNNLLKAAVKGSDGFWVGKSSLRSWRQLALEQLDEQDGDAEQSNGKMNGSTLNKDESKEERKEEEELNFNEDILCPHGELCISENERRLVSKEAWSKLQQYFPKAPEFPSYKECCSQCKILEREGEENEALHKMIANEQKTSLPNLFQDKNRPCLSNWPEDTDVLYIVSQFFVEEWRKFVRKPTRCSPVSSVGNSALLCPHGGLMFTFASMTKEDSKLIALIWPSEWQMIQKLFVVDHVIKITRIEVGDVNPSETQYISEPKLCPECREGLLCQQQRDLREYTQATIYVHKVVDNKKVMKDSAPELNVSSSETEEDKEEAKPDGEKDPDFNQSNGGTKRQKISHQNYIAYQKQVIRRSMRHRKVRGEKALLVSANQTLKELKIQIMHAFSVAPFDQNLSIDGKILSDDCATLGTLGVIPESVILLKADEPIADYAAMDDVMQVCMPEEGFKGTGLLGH
inactive: erlotinib 0.022 | [1] 0.001 | [2] -0.015 | [3] -0.051 | [4] 0.006 | [5] 0.001 | [6] 0.049 | [7] -0.033 | [8] 0.013 | IRAK-1-4 Inhibitor I -0.026 | ibrutinib -0.028 | [9] -0.224 | ralimetinib -0.038 | [10] 0.031 | [11] -0.009 | [12] 0.018 | [13] 0 | [14] -0.039 | [15] 0.041 | [16] -0.227

VRK2 (UniProt Q86Y07)
inactive: erlotinib 0.04 | [1] 0.039 | [2] 0.113 | [3] -0.058 | [4] -0.056 | [5] 0 | [6] 0.064 | [7] 0.064 | [8] 0.196 | IRAK-1-4 Inhibitor I 0.049 | ibrutinib 0.049 | [9] 0.106 | ralimetinib 0.155 | [10] -0.041 | [11] -0.037 | [12] -0.036 | [13] -0.026 | [14] -0.021 | [15] 0.023 | [16] 0.149

YDJC (UniProt A8MPS7)
inactive: erlotinib -0.083 | [1] 0.036 | [2] -0.011 | [3] -0.012 | [4] -0.01 | [5] 0.029 | [6] -0.065 | [7] -0.034 | [8] 0.029 | IRAK-1-4 Inhibitor I -0.023 | ibrutinib 0.024 | [9] 0.023 | ralimetinib -0.015 | [10] -0.064 | [11] -0.028 | [12] 0.052 | [13] -0.034 | [14] 0.011 | [15] 0.022 | [16] 0.021

VRK1 (UniProt Q99986)
inactive: erlotinib 0.009 | [1] -0.05 | [2] 0.002 | [3] 0.049 | [4] 0.015 | [5] 0.024 | [6] -0.02 | [7] 0 | [8] 0.02 | IRAK-1-4 Inhibitor I -0.02 | ibrutinib 0.008 | [9] 0.035 | ralimetinib 0.122 | [10] 0.005 | [11] -0.008 | [12] -0.013 | [13] 0.007 | [14] -0.015 | [15] 0.018 | [16] 0.003

WDR45 isoform 2 (UniProt Q9Y484)
inactive: erlotinib -0.047 | [1] -0.032 | [2] -0.024 | [3] -0.001 | [4] 0.06 | [5] -0.008 | [6] -0.016 | [7] 0.041 | [8] -0.005 | IRAK-1-4 Inhibitor I -0.012 | ibrutinib 0.018 | [9] 0.014 | ralimetinib 0.13 | [10] 0.111 | [11] -0.008 | [12] 0.014 | [13] 0.028 | [14] -0.04 | [15] -0.014 | [16] -0.036

WDR6 (UniProt Q9NNW5)
inactive: erlotinib 0.001 | [1] 0.01 | [2] 0.002 | [3] 0.026 | [4] -0.01 | [5] 0 | [6] -0.014 | [7] -0.02 | [8] 0.021 | IRAK-1-4 Inhibitor I -0.011 | ibrutinib 0.008 | [9] 0.008 | ralimetinib 0.018 | [10] -0.017 | [11] -0.032 | [12] -0.012 | [13] -0.019 | [14] 0.011 | [15] 0.022 | [16] 0.017

UQCRC2 (UniProt P22695)
inactive: erlotinib 0 | [1] -0.029 | [2] 0.006 | [3] -0.005 | [4] -0.019 | [5] 0.01 | [6] 0.013 | [7] -0.001 | [8] 0.019 | IRAK-1-4 Inhibitor I 0.014 | ibrutinib -0.022 | [9] 0.001 | ralimetinib 0.005 | [10] -0.04 | [11] -0.005 | [12] -0.001 | [13] 0.012 | [14] 0.029 | [15] 0.003 | [16] -0.013

WDR41 (UniProt Q9HAD4)
inactive: erlotinib -0.071 | [1] -0.044 | [2] -0.021 | [3] 0.015 | [4] -0.027 | [5] -0.113 | [6] 0.031 | [7] -0.091 | [8] 0.049 | IRAK-1-4 Inhibitor I 0.029 | ibrutinib -0.163 | [9] -0.004 | ralimetinib 0.017 | [10] 0.088 | [11] -0.015 | [12] 0.03 | [13] -0.054 | [14] 0.164 | [15] -0.049 | [16] 0.015

VAC14 (UniProt Q08AM6)
inactive: erlotinib -0.007 | [1] 0.02 | [2] -0.004 | [3] 0.032 | [4] 0.024 | [5] -0.006 | [6] -0.023 | [7] 0.006 | [8] 0.015 | IRAK-1-4 Inhibitor I 0.024 | ibrutinib -0.029 | [9] -0.025 | ralimetinib -0.003 | [10] -0.055 | [11] 0.002 | [12] -0.008 | [13] 0.005 | [14] 0.003 | [15] 0.039 | [16] -0.034

VPS54 (UniProt Q9P1Q0)
inactive: erlotinib -0.018 | [1] -0.061 | [2] 0.059 | [3] -0.117 | [4] 0.213 | [5] -0.044 | [6] -0.114 | [7] -0.019 | [8] -0.079 | IRAK-1-4 Inhibitor I 0.036 | ibrutinib 0.048 | [9] -0.059 | ralimetinib -0.122 | [10] -0.267 | [11] -0.004 | [12] 0.038 | [13] 0.04 | [14] 0.144 | [15] 0.066 | [16] -0.037

ZMYM1 (UniProt Q5SVZ6)
UniProt Q5SVZ6, sequence (Q5SVZ6 whole entry, looked up): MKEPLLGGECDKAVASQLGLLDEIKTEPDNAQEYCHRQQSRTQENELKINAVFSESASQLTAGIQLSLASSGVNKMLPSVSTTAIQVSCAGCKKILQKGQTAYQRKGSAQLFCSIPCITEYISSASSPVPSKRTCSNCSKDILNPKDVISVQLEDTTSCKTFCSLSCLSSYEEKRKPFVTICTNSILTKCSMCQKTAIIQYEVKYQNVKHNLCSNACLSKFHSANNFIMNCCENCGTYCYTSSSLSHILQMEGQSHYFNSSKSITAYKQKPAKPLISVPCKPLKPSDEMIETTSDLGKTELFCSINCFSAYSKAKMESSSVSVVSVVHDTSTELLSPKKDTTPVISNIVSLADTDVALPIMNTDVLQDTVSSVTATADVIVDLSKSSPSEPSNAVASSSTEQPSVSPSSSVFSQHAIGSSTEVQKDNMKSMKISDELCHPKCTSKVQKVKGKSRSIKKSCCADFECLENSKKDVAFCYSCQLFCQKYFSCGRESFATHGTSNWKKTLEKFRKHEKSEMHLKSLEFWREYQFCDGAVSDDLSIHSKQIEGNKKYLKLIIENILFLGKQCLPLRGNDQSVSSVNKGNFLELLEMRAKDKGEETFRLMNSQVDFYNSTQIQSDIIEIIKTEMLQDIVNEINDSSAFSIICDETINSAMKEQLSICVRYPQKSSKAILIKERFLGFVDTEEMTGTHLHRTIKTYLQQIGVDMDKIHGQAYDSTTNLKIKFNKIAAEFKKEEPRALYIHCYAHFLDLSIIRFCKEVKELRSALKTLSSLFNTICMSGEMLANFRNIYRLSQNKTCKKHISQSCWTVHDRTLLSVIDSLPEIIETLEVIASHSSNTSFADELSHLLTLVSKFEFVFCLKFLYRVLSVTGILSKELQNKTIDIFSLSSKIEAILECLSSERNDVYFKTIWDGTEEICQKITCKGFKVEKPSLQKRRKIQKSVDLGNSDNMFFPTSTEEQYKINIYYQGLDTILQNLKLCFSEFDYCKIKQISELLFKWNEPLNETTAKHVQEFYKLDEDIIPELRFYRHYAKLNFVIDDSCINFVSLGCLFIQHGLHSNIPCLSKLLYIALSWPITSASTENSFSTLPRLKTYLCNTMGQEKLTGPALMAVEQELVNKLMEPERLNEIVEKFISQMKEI
inactive: erlotinib -0.041 | [1] -0.027 | [2] -0.002 | [3] 0.021 | [4] 0.007 | [5] -0.036 | [6] 0.041 | [7] 0.043 | [8] 0.025 | IRAK-1-4 Inhibitor I -0.008 | ibrutinib -0.04 | [9] 0.012 | ralimetinib 0.02 | [10] 0.016 | [11] -0.022 | [12] -0.049 | [13] -0.008 | [14] 0.001 | [15] -0.007 | [16] -0.011

YTHDC2 (UniProt Q9H6S0)
UniProt Q9H6S0, sequence (Q9H6S0 whole entry, looked up): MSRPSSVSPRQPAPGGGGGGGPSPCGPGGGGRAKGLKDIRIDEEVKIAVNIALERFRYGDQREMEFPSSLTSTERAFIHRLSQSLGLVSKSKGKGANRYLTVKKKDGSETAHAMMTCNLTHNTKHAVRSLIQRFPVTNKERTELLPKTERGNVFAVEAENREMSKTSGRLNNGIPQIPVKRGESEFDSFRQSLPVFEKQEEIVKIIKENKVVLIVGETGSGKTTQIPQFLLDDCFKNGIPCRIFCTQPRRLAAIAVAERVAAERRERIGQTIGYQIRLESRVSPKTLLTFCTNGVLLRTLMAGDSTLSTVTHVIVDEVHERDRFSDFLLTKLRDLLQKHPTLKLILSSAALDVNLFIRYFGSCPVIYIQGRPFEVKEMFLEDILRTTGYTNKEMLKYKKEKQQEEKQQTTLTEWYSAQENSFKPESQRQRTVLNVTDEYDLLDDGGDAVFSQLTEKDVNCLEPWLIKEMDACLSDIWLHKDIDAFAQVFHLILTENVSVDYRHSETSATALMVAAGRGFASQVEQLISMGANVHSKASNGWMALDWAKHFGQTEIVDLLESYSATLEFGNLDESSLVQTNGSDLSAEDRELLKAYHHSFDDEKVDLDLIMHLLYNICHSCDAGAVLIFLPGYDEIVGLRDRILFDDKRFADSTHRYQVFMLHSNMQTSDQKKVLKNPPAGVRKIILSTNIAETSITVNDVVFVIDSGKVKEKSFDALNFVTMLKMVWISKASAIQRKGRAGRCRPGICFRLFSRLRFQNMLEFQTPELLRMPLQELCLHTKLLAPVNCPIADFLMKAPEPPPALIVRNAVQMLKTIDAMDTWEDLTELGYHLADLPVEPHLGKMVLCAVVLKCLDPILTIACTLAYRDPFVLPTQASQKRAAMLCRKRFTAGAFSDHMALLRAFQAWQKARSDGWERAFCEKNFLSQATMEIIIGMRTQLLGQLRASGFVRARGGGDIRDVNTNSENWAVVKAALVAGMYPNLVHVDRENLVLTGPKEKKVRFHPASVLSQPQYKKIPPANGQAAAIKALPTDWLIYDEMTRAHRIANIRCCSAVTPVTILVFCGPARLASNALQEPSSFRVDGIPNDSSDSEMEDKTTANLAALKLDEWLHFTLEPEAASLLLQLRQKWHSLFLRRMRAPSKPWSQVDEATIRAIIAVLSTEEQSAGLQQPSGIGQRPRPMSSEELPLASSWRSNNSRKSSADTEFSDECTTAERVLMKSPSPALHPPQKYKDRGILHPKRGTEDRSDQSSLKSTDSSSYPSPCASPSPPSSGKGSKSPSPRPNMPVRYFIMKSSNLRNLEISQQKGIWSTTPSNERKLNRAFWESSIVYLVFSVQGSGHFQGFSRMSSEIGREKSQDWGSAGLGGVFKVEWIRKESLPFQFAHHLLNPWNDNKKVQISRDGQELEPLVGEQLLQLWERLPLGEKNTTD
inactive: erlotinib -0.008 | [1] 0.065 | [2] 0.012 | [3] 0.027 | [4] 0.02 | [5] -0.001 | [6] 0.074 | [7] -0.019 | [8] 0.029 | IRAK-1-4 Inhibitor I 0.002 | ibrutinib 0.003 | [9] 0.009 | ralimetinib 0.061 | [10] 0.021 | [11] 0.013 | [12] 0.003 | [13] -0.023 | [14] -0.003 | [15] 0.019 | [16] -0.018

VARS (UniProt P26640)
UniProt P26640, sequence (P26640 whole entry, looked up): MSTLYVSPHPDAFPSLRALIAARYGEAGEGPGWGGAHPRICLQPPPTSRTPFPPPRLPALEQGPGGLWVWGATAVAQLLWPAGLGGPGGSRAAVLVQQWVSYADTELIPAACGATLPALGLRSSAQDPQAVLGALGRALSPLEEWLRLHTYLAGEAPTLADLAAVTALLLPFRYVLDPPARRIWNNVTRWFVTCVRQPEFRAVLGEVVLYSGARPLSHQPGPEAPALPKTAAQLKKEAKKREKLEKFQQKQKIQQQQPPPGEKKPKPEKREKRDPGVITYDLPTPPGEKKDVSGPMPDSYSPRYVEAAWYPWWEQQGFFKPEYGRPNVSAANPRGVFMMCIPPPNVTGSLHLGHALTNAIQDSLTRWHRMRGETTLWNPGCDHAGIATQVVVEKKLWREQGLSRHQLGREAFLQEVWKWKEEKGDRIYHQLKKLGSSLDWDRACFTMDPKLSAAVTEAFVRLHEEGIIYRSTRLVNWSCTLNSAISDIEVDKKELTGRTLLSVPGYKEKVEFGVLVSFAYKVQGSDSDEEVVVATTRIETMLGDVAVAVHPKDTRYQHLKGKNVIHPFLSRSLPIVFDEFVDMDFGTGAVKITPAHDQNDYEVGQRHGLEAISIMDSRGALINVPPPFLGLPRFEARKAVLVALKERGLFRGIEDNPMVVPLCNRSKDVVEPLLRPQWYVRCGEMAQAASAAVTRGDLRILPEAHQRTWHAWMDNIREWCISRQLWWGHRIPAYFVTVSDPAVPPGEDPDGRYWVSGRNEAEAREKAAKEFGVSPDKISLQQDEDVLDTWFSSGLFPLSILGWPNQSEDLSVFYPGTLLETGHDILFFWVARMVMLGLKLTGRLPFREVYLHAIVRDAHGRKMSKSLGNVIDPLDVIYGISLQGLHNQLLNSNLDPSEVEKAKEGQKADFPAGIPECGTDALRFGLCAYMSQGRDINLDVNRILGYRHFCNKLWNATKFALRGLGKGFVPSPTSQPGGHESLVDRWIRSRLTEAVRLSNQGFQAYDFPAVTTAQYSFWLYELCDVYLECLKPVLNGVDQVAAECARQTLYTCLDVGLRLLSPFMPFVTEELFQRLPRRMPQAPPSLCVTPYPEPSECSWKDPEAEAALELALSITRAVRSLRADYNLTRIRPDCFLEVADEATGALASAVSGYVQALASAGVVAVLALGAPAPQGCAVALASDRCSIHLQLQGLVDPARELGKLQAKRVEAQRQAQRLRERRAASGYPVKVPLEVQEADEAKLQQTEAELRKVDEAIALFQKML
inactive: erlotinib 0.031 | [1] 0.035 | [2] -0.031 | [3] 0.007 | [4] 0.03 | [5] 0.019 | [6] -0.035 | [7] 0.021 | [8] -0.002 | IRAK-1-4 Inhibitor I 0.011 | ibrutinib 0.015 | [9] -0.003 | ralimetinib 0.042 | [10] 0.018 | [11] 0.032 | [12] 0.006 | [13] -0.047 | [14] 0.001 | [15] 0.041 | [16] 0.035

VPS33A (UniProt Q96AX1)
inactive: erlotinib 0.024 | [1] 0.005 | [2] 0.024 | [3] 0.035 | [4] 0.018 | [5] -0.006 | [6] -0.023 | [7] -0.025 | [8] 0.036 | IRAK-1-4 Inhibitor I 0.015 | ibrutinib 0.024 | [9] -0.01 | ralimetinib 0.039 | [10] 0.005 | [11] -0.003 | [12] 0.008 | [13] 0.013 | [14] 0.013 | [15] 0.043 | [16] -0.032
